Inconclusive results are not listed. The source holds several records for some structures; these can differ, active in one and inactive in another. The source made the active and inactive calls. The calls were made as follows, unless noted: active = hit-call score of the fitted dose curve at least 0.9, where 1 is the maximum; inconclusive = response in the unintended direction; inactive = score below 0.9.
Columns and labels:
[1] = target: Estrogen receptor (Homo sapiens) + Estrogen receptor beta (Homo sapiens) (UniProt P03372+Q92731); assay: OT_ER_ERaERb_1440: Odyssey Thera (OT) 24-hour HEK293T Protein-Complementation Assay for Estrogen Receptor-alpha/-beta Homodimer (AID 2283356);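 also: heteromer of ER alpha and ER beta binding domains; hits raise reporter fluorescence and both agonists and antagonists give an increase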
How it was run: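 HEK293T cells stably expressing a PCA pair of ERα LBD (aa 310-547) and ERβ LBD (aa 263-489) were dosed for 24 h. Fluorescence intensity increase versus DMSO vehicle was fitted as gain-of-signal.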

[2] = target: Estrogen receptor beta (Homo sapiens) (UniProt Q92731); assay: OT_ER_ERbERb_0480: Odyssey Thera (OT) 8-hour HEK293T Protein-Complementation Assay for Estrogen Receptor-beta/-beta Homodimer (AID 2283357);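 also: active means signal gain over DMSO baseline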
How it was run: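 Cells (HEK293T, stable ER-beta LBD PCA pair) are treated 8 hours, fixed and Draq5-stained; signal is fluorescence intensity increase relative to vehicle, fitted in the gain direction.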

[3] = target: human Thyroid Receptor Alpha (TRa), THRA (gene 7067) (UniProt P10827); assay: NVS_NR_hTRa_Antagonist: NovaScreen (NVS) Nuclear Receptor Binding Assay for human Thyroid Receptor Alpha Antagonism (TRa) (AID 2283362);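 also: activity is loss of signal relative to DMSO baseline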
How it was run: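 Cell-free binding assay on extracted receptor protein, read 1 h after chemical dosing by AlphaLISA chemiluminescence; loss of signal relative to DMSO baseline marks antagonism. Primary screen ran in duplicate at 25 uM, with concentration series for actives.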

[4] = target: Nuclear receptor subfamily 1 group I member 2 (Homo sapiens) (UniProt O75469); assay: NVS_NR_hPXR: NovaScreen (NVS) Nuclear Receptor Binding Assay for human Pregnane X Receptor (PXR) (AID 2283365);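 also: a drop in FRET signal versus DMSO baseline means the compound binds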
How it was run: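 Cell-free binding assay with extracted human PXR protein, read by TR-FRET 2 h after dosing; loss of signal relative to DMSO baseline indicates binding. Primary screen at 25 uM in duplicate, actives retested in concentration series.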

[5] = target: Peroxisome proliferator-activated receptor gamma (Homo sapiens) (UniProt P37231); assay: NVS_NR_hPPARg: NovaScreen (NVS) Nuclear Receptor Binding Assay for human Peroxisome Proliferator-activated Receptor gamma (PPARg) (AID 2283370)
How it was run: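 Cell-free binding to extracted PPARg protein, read by fluorescence polarization 2 h after dosing; loss of signal relative to DMSO baseline marks displacement. Primary screen in duplicate at 25 uM, actives retested in concentration series.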

[6] = target: Estrogen receptor beta (Homo sapiens) (UniProt Q92731); assay: OT_ER_ERbERb_1440: Odyssey Thera (OT) 24-hour HEK293T Protein-Complementation Assay for Estrogen Receptor-beta/-beta Homodimer (AID 2283380);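 also: fluorescence gain from ER beta LBD homodimer complementation read by laser scanning cytometry; scored as signal increase over DMSO baseline for both agonists and antagonists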
How it was run: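 Fluorescence increase, nuclear for agonists or whole-cell for antagonists, relative to DMSO vehicle, quantified by laser scanning cytometer after fixation and Draq5 staining. Readout from 24 h treatment of HEK293T cells carrying complementation-paired ER beta LBD (aa 310-547).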

[7] = target: Estrogen receptor (Homo sapiens) (UniProt P03372); assay: OT_ERa_GFPERaERE_0480: Odyssey Thera (OT) 8-hour HeLa Transcription Induction Assay for Estrogen Receptor (AID 2283381; active = hit-call score of the fitted dose curve at least 0.9, where 1 is the maximum; inactive = score below 0.9)
How it was run: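 HeLa cells expressing GFP reporter under estrogen response element, imaged 8 h after dosing. GFP induction quantified by high-content fluorescence microscopy image analysis; gain of signal fitted versus DMSO.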

[8] = target: mouse Estrogen Receptor alpha (Era), Esr1 (gene 13982) (UniProt P19785); assay: NVS_NR_mERa: NovaScreen (NVS) Nuclear Receptor Binding Assay for mouse Estrogen Receptor alpha (Era) (AID 2283378);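 also: hit means loss of bound radioligand signal relative to DMSO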
How it was run: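 Cell-free radioligand binding with extracted mouse Era protein; competitive displacement of radiolabelled ligand, read by filter-based scintillation counting 18 hours after dosing. Loss of signal versus DMSO baseline taken as binding; single screening concentration 25 uM, actives followed in concentration series.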

[9] = target: Agonist Androgen Response Element (ARE), AR (gene 367) (UniProt P10275); assay: OT_AR_ARELUC_AG_1440: Odyssey Thera (OT) 24-hour CHO-K1 Luciferase Assay for Agonist Androgen Response Element (ARE) (AID 2283379)
How it was run: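 Agonist mode, 24 h exposure in CHO-K1 ARE-luciferase cells; values reflect luminescence induction over vehicle.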

[10] = target: Retinoic acid receptor alpha (Homo sapiens) (UniProt P10276); assay: NVS_NR_hRAR_Antagonist: NovaScreen (NVS) Nuclear Receptor Binding Assay for human Retinoic Acid Alpha Receptor Antagonism (RAR) (AID 2283358)
How it was run: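 TR-FRET, cell-free, antagonist format; 2 h incubation after dosing; DMSO = baseline; signal loss fitted; 25 uM duplicate primary, then conc. series.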

[11] = target: human Peroxisome Proliferator-activated Receptor alpha (PPARa), PPARA (gene 5465) (UniProt Q07869); assay: NVS_NR_hPPARa: NovaScreen (NVS) Nuclear Receptor Binding Assay for human Peroxisome Proliferator-activated Receptor alpha (PPARa) (AID 2283359);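 also: activity means loss of TR-FRET signal versus DMSO baseline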
How it was run: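 Chemicals were first screened in duplicate at 25 uM, and active ones were retested across concentration series. Binding was monitored by TR-FRET one hour after dosing, with decreased signal against DMSO counted as activity.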

[12] = target: rat Mineralocorticoid Receptor (MR), Nr3c2 (gene 25672) (UniProt P22199); assay: NVS_NR_rMR: NovaScreen (NVS) Nuclear Receptor Binding Assay for rat Mineralocorticoid Receptor (MR) (AID 2283355)
How it was run: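 Adrenalectomized rat brain supernatant was dosed with test chemical, then radioligand binding was measured by scintillation counting at 24 h. Initial testing ran in duplicate at 25 uM, followed by concentration series for actives.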

[13] = target: rat Serotonin Transporter (SERT), Slc6a4 (gene 25553) (UniProt P31652); assay: NVS_TR_rSERT: NovaScreen (NVS) Transporter Assay for rat Serotonin Transporter (SERT) (AID 2283375)
How it was run: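 Rat forebrain membranes were incubated with test chemical for 1 hour; radioligand binding to SERT was measured by filter-based scintillation counting. Primary screen ran in duplicate at 25 uM, with actives followed up in concentration series; DMSO served as negative control.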

[14] = target: human Dopamine Transporter (DAT), SLC6A3 (gene 6531) (UniProt Q01959); assay: NVS_TR_hDAT: NovaScreen (NVS) Transporter Assay for human Dopamine Transporter (DAT) (AID 2283374);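 also: activity means loss of bound radioligand signal relative to DMSO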
How it was run: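 Test chemicals were first screened in duplicate at 25 uM, with actives retested as concentration series. Displacement of a specific radioligand from cell-free human dopamine transporter was measured after 1 h by filtration and scintillation counting.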

[15] = target: human Norepinephrine Transporter (NET), SLC6A2 (gene 6530) (UniProt P23975); assay: NVS_TR_hNET: NovaScreen (NVS) Transporter Assay for human Norepinephrine Transporter (NET) (AID 2283377);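 also: cell-free membrane protein extracted from CHO cells expressing human NET; displacement of radioligand from human NET seen as loss of scintillation signal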
How it was run: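 Scintillation counts of filter-retained radioligand served as the readout, taken 1 h post-dosing in a cell-free CHO-derived system. Test chemicals ran first at 25 uM in duplicate; confirmed hits were retested across concentrations.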

Measured: AC50

Sequence of Peroxisome proliferator-activated receptor gamma (Homo sapiens) (P37231 whole entry, looked up): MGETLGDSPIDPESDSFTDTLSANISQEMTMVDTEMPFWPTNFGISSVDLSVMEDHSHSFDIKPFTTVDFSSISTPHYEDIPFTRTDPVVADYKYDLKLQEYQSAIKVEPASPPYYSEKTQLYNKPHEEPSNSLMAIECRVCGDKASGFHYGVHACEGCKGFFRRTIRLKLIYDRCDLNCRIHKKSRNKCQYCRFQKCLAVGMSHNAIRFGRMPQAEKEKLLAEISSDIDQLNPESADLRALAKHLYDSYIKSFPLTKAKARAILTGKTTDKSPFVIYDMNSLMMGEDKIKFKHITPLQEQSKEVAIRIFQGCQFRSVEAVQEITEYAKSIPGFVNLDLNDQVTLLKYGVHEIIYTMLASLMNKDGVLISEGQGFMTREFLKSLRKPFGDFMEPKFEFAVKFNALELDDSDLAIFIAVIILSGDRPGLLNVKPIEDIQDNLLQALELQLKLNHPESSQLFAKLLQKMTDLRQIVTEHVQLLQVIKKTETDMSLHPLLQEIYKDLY
Sequence of Nuclear receptor subfamily 1 group I member 2 (Homo sapiens) (O75469 whole entry, looked up): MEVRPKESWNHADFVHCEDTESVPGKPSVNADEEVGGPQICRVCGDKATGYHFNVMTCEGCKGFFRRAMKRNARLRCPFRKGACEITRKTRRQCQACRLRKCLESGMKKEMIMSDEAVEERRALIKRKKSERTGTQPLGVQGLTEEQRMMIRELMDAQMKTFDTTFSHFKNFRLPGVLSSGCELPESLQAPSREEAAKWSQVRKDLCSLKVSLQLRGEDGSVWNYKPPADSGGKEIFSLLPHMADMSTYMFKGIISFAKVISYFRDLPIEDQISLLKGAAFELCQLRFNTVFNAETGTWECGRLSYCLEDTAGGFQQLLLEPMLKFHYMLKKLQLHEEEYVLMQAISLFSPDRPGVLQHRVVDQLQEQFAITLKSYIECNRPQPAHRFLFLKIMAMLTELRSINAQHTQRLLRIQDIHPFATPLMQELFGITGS
Sequence of mouse Estrogen Receptor alpha (Era), Esr1 (gene 13982) (P19785 whole entry, looked up): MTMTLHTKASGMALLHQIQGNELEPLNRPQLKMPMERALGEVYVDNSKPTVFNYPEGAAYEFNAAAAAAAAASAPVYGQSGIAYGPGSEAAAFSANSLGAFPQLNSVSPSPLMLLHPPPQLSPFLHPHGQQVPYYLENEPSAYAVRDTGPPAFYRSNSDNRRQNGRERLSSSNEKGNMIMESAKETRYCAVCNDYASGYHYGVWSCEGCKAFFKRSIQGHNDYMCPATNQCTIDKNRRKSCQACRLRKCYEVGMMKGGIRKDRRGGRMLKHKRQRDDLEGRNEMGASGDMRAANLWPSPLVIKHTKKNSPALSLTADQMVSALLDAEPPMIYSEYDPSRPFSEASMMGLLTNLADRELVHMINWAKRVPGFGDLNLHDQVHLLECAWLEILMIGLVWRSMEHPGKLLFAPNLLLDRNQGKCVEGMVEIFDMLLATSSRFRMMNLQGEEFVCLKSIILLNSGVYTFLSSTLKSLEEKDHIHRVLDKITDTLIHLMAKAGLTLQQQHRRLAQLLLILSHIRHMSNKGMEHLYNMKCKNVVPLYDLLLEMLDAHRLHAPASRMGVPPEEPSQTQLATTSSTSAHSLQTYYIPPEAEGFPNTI
Sequence of Estrogen receptor beta (Homo sapiens) (Q92731 whole entry, looked up, the tested form may be a part): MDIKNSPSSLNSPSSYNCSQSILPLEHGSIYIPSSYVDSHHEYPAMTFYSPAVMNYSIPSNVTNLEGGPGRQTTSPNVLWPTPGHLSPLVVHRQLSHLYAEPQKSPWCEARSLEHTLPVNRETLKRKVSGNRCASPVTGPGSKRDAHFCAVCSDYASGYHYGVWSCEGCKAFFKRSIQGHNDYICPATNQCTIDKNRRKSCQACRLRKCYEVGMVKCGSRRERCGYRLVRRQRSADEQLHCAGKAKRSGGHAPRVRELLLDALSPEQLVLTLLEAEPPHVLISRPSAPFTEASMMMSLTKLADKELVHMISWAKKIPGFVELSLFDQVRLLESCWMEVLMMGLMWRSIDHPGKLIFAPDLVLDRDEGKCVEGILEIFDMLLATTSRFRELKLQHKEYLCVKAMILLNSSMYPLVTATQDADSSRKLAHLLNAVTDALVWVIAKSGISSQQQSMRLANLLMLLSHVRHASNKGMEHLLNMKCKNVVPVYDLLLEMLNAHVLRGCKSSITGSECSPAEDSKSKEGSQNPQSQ
Sequence of Estrogen receptor (Homo sapiens) + Estrogen receptor beta (Homo sapiens) (P03372 whole entry, looked up, the tested form may be a part): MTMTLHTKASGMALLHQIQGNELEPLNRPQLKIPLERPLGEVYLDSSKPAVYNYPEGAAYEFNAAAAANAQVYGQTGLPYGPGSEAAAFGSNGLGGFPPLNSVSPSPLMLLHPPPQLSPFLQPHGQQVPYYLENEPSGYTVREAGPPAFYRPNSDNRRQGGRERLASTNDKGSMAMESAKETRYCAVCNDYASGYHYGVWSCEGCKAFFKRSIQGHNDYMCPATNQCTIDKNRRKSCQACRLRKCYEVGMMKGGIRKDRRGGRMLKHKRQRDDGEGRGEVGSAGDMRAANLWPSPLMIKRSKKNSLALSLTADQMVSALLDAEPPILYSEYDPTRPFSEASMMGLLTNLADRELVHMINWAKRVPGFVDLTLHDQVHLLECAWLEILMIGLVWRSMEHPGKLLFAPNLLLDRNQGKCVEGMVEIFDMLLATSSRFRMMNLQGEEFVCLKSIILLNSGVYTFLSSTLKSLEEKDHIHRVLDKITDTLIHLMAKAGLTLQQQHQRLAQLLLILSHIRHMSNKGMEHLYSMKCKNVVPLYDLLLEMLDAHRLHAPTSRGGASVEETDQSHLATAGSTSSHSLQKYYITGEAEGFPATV
Sequence of Estrogen receptor (Homo sapiens) + Estrogen receptor beta (Homo sapiens) (Q92731 whole entry, looked up, the tested form may be a part): as the sequence (Q92731 whole entry, looked up, the tested form may be a part) above
Sequence of Estrogen receptor (Homo sapiens) (P03372 whole entry, looked up): as the sequence (P03372 whole entry, looked up, the tested form may be a part) above
Sequence of rat Mineralocorticoid Receptor (MR), Nr3c2 (gene 25672) (P22199 whole entry, looked up): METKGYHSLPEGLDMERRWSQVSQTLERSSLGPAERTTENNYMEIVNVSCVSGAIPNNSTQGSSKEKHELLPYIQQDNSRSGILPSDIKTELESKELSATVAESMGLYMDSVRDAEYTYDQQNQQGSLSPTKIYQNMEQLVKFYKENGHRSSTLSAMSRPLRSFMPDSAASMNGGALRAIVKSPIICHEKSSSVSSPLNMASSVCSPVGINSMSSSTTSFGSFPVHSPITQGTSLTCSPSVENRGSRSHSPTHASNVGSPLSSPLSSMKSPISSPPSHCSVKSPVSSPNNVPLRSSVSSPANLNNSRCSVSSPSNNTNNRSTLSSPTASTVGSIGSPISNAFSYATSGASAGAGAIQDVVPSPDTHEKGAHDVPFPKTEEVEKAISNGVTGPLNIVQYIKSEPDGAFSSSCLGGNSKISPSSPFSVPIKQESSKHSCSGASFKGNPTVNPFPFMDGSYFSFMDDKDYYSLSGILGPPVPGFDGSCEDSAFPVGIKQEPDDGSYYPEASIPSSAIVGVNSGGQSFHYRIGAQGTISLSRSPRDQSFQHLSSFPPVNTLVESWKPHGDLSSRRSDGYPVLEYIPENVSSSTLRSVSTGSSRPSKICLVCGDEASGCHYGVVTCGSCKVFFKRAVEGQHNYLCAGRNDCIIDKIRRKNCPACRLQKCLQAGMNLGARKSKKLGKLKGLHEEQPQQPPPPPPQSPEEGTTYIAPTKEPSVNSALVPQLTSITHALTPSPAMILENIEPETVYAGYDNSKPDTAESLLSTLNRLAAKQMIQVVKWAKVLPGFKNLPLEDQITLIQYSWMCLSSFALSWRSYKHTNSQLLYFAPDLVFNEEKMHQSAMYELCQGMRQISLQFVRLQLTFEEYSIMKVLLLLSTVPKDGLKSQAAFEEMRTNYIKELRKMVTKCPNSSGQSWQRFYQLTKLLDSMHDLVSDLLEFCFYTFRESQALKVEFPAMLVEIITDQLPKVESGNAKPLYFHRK

Cc1ccc(N/N=c2\c(=O)cc/c(=N/Nc3ccc(S(=O)(=O)O)cc3)c2=O)c(C)c1
active: [3] 18.6 µM | [4] 2.79 µM | [5] 16 µM
inactive: [1] | [2] | [6] | [7]

O=C(O)CCCC[C@@H]1SC[C@@H]2NC(=O)N[C@@H]21
inactive: [1] | [2] | [8] | [6] | [7]

CCCCCCCCO[C@@H]1O[C@H](CO)[C@@H](O)[C@H](O)[C@H]1O
active: [5] 36.5 µM
inactive: [1] | [2] | [6] | [7]

O=S1(=O)OC(c2ccc(O)cc2)(c2ccc(O)cc2)c2ccccc21
inactive: [1] | [2] | [4] | [5] | [6]
active: [3] 11 µM | [8] 20.1 µM | [7] 73 µM

CC(C)=CCC[C@H](C)CCO
active: [9] 0.239 µM
inactive: [1] | [2] | [6] | [7]

CCCCCCCCCCCCCOP(=O)(O)O
inactive: [1] | [2] | [10] | [11] | [4] | [5] | [6] | [7]
active: [8] 39.4 µM

CC(C)(c1cc(Br)c(OCCO)c(Br)c1)c1cc(Br)c(OCCO)c(Br)c1
inactive: [12] | [8]
active: [13] 2.88 µM

CCCCCCCOC(=O)CCC
inactive: [12] | [1] | [2] | [6] | [7]

CN(C)c1ccc(N=Nc2ccccc2C(=O)O)cc1
inactive: [1] | [2] | [8] | [6] | [7]

CC(=O)OC(C)C
active: [6] 25.9 µM | [7] 69.2 µM
inactive: [1] | [2] | [4] | [5] | [8]

CCCCC/C=C\C/C=C\CCCCCCCC(=O)OC
active: [5] 8.81 µM | [15] 25 µM
inactive: [1] | [2] | [11] | [4] | [5] | [14] | [8] | [6] | [7]

O=C1C(N(CO)C(=O)NCO)N(CO)C(=O)N1CO (centres undefined)
inactive: [1] | [2] | [6] | [7]

CCCc1ccc(OC)cc1
inactive: [1] | [2] | [9] | [6] | [7]
